# Test results taken from article PMC4336329 (PLoS ONE, 2015).
# Among all 310,000 compounds or so, about 14,000 (4.5%) showed an effect of 50% or more. Effects have a minus sign here. What follows is part of a selection rich in strong results, with near analogues and random picks from the rest.
# Target: human ether-à-go-go-related gene (hERG) potassium channel (human, UniProt Q12809)
# Experiment: primary screen, population patch clamp on CHO cells stably expressing hERG; higher = less effect of the substance
# 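Note: peak tail current of the secondary pulse compared with the same well before compound.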
# human ether-à-go-go-related gene (hERG) potassium channel, sequence (Q12809 whole entry, looked up): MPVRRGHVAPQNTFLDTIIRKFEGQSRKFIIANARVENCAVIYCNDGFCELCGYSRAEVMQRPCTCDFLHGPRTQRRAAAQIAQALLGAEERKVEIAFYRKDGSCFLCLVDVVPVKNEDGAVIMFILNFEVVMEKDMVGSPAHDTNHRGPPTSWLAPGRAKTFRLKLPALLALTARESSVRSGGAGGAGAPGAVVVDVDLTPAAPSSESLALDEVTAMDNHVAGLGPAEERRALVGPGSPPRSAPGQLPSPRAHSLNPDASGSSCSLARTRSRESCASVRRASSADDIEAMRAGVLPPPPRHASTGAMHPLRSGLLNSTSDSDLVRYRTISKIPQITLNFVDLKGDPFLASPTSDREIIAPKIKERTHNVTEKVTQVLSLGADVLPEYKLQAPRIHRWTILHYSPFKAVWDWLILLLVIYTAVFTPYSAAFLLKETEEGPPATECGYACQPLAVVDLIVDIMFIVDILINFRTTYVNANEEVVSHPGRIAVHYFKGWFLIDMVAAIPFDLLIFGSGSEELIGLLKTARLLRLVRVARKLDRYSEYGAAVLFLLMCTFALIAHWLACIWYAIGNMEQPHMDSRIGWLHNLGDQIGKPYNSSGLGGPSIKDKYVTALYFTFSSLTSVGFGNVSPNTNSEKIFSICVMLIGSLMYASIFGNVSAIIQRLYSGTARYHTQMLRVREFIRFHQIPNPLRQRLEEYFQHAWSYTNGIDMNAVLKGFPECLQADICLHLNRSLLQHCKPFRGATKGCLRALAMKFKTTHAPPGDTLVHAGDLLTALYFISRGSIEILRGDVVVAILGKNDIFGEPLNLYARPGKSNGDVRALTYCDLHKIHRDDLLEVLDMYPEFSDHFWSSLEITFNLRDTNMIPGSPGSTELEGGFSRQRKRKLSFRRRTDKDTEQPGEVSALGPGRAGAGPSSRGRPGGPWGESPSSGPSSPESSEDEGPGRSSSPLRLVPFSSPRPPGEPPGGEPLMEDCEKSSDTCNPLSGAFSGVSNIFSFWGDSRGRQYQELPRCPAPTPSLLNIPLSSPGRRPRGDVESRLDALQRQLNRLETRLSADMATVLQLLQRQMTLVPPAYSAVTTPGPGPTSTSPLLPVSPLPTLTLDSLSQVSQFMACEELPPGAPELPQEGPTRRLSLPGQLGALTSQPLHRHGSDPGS
row,SMILES,"hERG current change (%, negative = inhibition) at 10uM [%]"
1,CCOC(=O)N1CCN(c2c(NCc3ccccc3OC)c(=O)c2=O)CC1,0.238
2,COc1ccccc1N1CCN(C(=O)Cn2ncc3c([nH]c4ccccc43)c2=O)CC1,4.74
3,CC(C)c1ccc(NC(=O)C2CCC(CNC(=O)[C@@H]3Cc4ccccc4CN3)CC2)cc1 (stereo partly shown),9.65
4,CCOc1ccc2nc(NC(=O)Cn3cnc4c3c(=O)n(C)c(=O)n4C)sc2c1,-41.9
5,O=C1c2ccccc2C(=O)C1c1ccc(Cl)cc1,8.89
6,COc1ccc(-c2noc(COc3ccc(Cl)c(C)c3)n2)cc1,2.81
7,O=C(/C=C/c1ccccc1Cl)Nc1ccncc1,-3.65
8,COc1ccc(Cl)cc1NC(=O)COc1ccc(S(=O)(=O)N2CCOCC2)cc1C,10.8
9,COc1ccc(CNC(=O)c2ccc(NS(=O)(=O)c3ccc4[nH]c(=O)[nH]c4c3)cc2)cc1OC,13.3
10,CC(=O)c1ccc(N2CCN(C(=O)CCC(=O)Nc3ccc4nc(N5CCN(C)CC5)cc(C)c4c3)CC2)cc1,20.3
11,CC(=O)Nc1ccc(S(=O)(=O)NCCCN2CCOCC2)cc1,16
12,Cc1nc([N+](=O)[O-])cn1CC(O)c1ccc(-c2ccccc2)cc1 (stereo not shown),-44.3
13,CN(C)Cc1c(O)ccc2cc(-c3nc4ccccc4n3C)c(=O)oc12,10.2
14,O=C(CCc1ccc(F)c(F)c1)NC1CCCN(Cc2ccc(Cl)cc2)C1 (stereo not shown),-66
15,CCN(CC)c1ccc(C(=O)N/N=C(\C)c2ccc(OC)c(OC)c2)cc1,3.53
16,Cc1ccc(C(CCN)c2ccco2)cc1 (stereo not shown),-2.63
17,O=C(COC(=O)c1ccc(O)cc1)NCC1COc2ccccc2O1 (stereo not shown),-3.35
18,CCOCC(=O)Nc1cc([N+](=O)[O-])ccc1OC,15.7
19,CCOc1ccc(N/C(SCc2cccc([N+](=O)[O-])c2)=C(/C#N)C(N)=O)cc1,-59.1
20,Cc1nn(CC(=O)N2CCN(c3ccccc3)CC2)c(C)c1[N+](=O)[O-],-9.49
21,CCCN1CCN(CC(=O)Nc2cc(OCC)ccc2OCC)CC1.Cl,-57.6
22,O=C(NCCCN1CCc2ccccc2C1)C1CCN(c2nnc(-n3cccc3)s2)CC1,-55.6
23,CC(=O)Nc1ccc(Nc2ncnc3c2cnn3-c2cccc(C)c2)cc1,10
24,CCOC(=O)c1oc2ccc(/C=N/O)c(Cl)c2c1C,37.3
25,Cc1cc(OCC(=O)N2CCN(c3ccccn3)CC2)cc(C)c1Br,-32.3
26,CN(C)CCCNc1ncnc2oc(-c3ccccc3)c(-c3ccccc3)c12,-69.5
27,CC(C)N(Cc1nc(-c2ccccc2)no1)C(=O)c1ccc(Br)o1,-18.8
28,Br.N=c1n(CCN2CCOCC2)c2ccccc2n1CC(=O)c1ccc(Cl)c(Cl)c1,-73.2

row,SMILES,"hERG current change (%, negative = inhibition) at 10uM [%]"
1,COc1ccccc1N1CCN(C2CCN(S(=O)(=O)c3ccc(NC(C)=O)cc3)CC2)CC1,0.727
2,Cc1coc2cc3oc(=O)c(CCC(=O)NCCCn4ccnc4)c(C)c3cc12,-41.4
3,CC(C)(C)c1ccc(C(=O)C2CCCN(Cc3ccon3)C2)cc1 (stereo not shown),-1.45
4,CN1CCN(c2ccc(S(=O)(=O)N3CCCCC3)cc2NC(=O)c2ccc(C#N)cc2)CC1,-41.7
5,CCCC(c1nnnn1C(C)(C)CC)N1CCN(C2CCCC2)CC1.Cl (stereo not shown),-35.3
6,Cn1nnc2cc(C(=O)Nc3ccc(Cl)cc3)ccc21,-3.78
7,CSc1ncccc1C(=O)Nc1ccc(S(=O)(=O)NC2=NCCCCC2)cc1,7.85
8,O=c1c2ccccc2nc(-c2ccccc2)n1Cc1ccco1,-30.5
9,Cc1c(Br)c([N+](=O)[O-])nn1CC(=O)NCc1ccccc1,-2.99
10,COC(=O)C1=C(C)Nc2ncnn2C1c1cccnc1 (stereo not shown),2.93
11,N#Cc1ccc(N2CCOCC2)nc1,-0.729
12,CC(=O)Nc1ccc(S(=O)(=O)/N=C2\SCCN2S(=O)(=O)c2ccc(NC(C)=O)cc2)cc1,-5.46
13,COc1ccc(C(CCNCc2ccccc2)c2ccc(F)cc2)cc1 (stereo not shown),-66.7
14,Cc1c(Nc2c3ccccc3nc3ccccc23)c(=O)n(-c2ccccc2)n1C,-71
15,COc1ccc(CC(=O)Nc2c(C(=O)N3CCN(c4ncccn4)CC3)oc3ccccc23)cc1OC,-46.8
16,C/C=C/c1ccc(OCCn2nnc3ccccc32)c(OC)c1,-2.9
17,COc1ccc(CN2C3CCCC2CC(NC(=O)Nc2ccccc2C)C3)cc1 (stereo not shown),-59
18,O=C1c2ccccc2C(=O)N1CC(O)COc1ccc(Br)cc1 (stereo not shown),-1.51
19,COCCNC(=O)c1cccc(OC2CCN(Cc3ccc(OC(F)F)cc3)CC2)c1,-73.5
20,CCN(CC)C(=O)c1csc(Nc2ccc(C)cc2)n1,-34.8
21,C/C(=N\OCC(=O)Nc1cc(C)cc(C)c1)c1ccc2c(c1)OCCO2,-13
22,CCCCCC(=O)Nc1nnn(CCC)n1,4.41
23,COc1cccc2sc(N(CCN(C)C)C(=O)c3ccc4c(c3)CCCC4)nc12.Cl,-66.7
24,Br.CC(C)(C)C(=O)Cn1c(NCCO)nc2ccccc21,5.72
25,O=C(NCC(O)CO)c1csc(Nc2cccc3ccccc23)n1 (stereo not shown),-2.43
26,O=C1c2ccccc2C(=O)c2c1cccc2N1CCCC1,-14.3
27,O=C(c1cccs1)N1CCN(c2ccc(F)cc2)CC1,-9.63
